Screening data deposited in PubChem BioAssay by National Center for Advancing Translational Sciences (NCATS).
A selection: hits, their analogues and other compounds. The true share with any hit is near 10%.
ALDH1A1 block: qHTS Assay for Inhibitors of Aldehyde Dehydrogenase 1 (ALDH1A1); Potency, µM (titrated, usually from 75.3 µM), for inactives: at the highest dose activity, negative = inhibition, hits mostly inhibitors; Purified ALDH1A1, NADH fluorescence, propionaldehyde substrate; 220,000 tested, 7.3% active; Aldehyde dehydrogenase 1A1 (Homo sapiens), P00352;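 also: potency is read from the fitted curve at half-maximal effect; plate controls were no enzyme wells and a reference inhibitor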
ALOX12 inhib: qHTS Assay for Inhibitors of 12-hLO (12-human lipoxygenase); purified 12-hLO, xylenol orange hydroperoxide absorbance; Potency, µM (series often up to 57.1 µM), for inactives: at the top dose activity change, negative = inhibition, hits mostly inhibitors; 150,000 tested, 0.12% active; AID 1452, 2008; active = well fitted inhibition curve with a large enough effect; inconclusive = small, poorly fitted or top-dose-only effect; also: potency is read from the fitted curve at half-maximal effect; nearly all actives have a fitted effect of over 55% in size
Target sequence (P18054 whole entry, looked up): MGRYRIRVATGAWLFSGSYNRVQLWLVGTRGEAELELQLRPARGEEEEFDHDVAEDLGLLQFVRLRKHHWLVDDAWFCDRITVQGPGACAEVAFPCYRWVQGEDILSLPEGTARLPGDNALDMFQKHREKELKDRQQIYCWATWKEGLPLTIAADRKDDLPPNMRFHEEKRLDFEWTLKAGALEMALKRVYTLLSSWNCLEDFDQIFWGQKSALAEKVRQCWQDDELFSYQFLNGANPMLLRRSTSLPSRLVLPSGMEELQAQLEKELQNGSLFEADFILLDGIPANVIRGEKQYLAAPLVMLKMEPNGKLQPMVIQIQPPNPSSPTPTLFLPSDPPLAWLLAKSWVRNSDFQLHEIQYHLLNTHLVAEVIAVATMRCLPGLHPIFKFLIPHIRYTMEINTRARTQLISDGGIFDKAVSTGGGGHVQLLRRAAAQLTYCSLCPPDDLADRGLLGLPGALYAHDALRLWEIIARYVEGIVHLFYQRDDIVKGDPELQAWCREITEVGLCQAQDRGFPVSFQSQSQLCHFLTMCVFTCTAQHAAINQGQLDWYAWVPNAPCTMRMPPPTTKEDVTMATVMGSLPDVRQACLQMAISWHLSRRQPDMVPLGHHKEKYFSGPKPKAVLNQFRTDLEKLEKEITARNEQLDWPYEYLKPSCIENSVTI
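150 nM 12hLO, 25 mM Hepes pH 7.0 + 0.01% Triton X-100; cpd preinc 15 min RT; 40 uM arachidonic acid, 30 min RT; Fe-XO 30 min; A573/A405 ratio as read-out.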
Lamin A splicing: qHTS Assay for Modulators of Lamin A Splicing | HeLa LMNA splicing GFP/RFP minigene ratio, 48 h | Potency, µM (titrated, usually from 46.1 µM), without a hit: at the top dose ratio change, negative = inhibition, most hits filed as inhibitors | 200,000 tested, 0.01% active | AID 1487, 2009; active = well fitted inhibition curve with a large enough effect in the signal ratio, with a control signal flat, not every such curve was filed as active; inconclusive = small, poorly fitted or top-dose-only effect, or effect the other way, or a change in a side signal; the % refers to the signal ratio; also: potency is read from the fitted curve at half-maximal effect
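S3 HeLa stable clones carrying a lamin A-EGFP splicing minigene plus DsRed2 were seeded at 600 cells/well in Opti-MEM with 2% FBS, pin-dosed and incubated 48 h at 37°C. Acumen cytometry (488 nm) gave the GFP/RFP total-intensity ratio.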
PNC inhibitor: High Content Assay for Compounds that inhibit the Assembly of the Perinucleolar Compartment; PC3M PTB-GFP, PNC prevalence imaging, 16 h; hits give low values; activity change (PNC), negative = inhibition, % at 10 µM; AID 2417, 2010; 140,000 tested, 3.1% active;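 active = readout at or below -70, meaning at least 70% loss of cells showing the perinucleolar compartment, a nuclear body marking cancer cells; inconclusive = readout between -30 and a set limit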;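 also: plate controls were DMSO wells for no effect and camptothecin positive control wells for full effect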
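Read-out is percentage of cells bearing a perinucleolar compartment, from automated 20x imaging of fixed, Hoechst-stained PC3M PTB-GFP cells. Cells were seeded 4 h, then exposed 16 h to compound (23 nl of library stock) in duplicate plates.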
HPGD inh: qHTS Assay for Inhibitors of HPGD (15-Hydroxyprostaglandin Dehydrogenase); purified HPGD, NADH fluorescence kinetic, PGE2 substrate; Potency, µM, inactives show at the top dose activity change, negative = inhibition, actives largely listed as inhibitors; 150,000 tested, 4.3% active; also: potency is read from the fitted curve at half-maximal effect
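NADH formation kinetics: reaction with 30 uM PGE2 and 1 mM NAD+ (final), 20 nM enzyme, Tris-HCl pH 8 with Tween 20, after 15 min compound preincubation at room temperature. Fluorescence change, last versus first of five reads.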
An asterisk follows results filed as active; ? = inconclusive; . = not tested or not shown; [ ] = dose if it differs, or a comment. Unless noted, calls follow the shape of the dose curve; as a rule, active = well fitted inhibition curve with a large enough effect (not every such curve was filed as active); inconclusive = small, poorly fitted or top-dose-only effect, or another doubt; inactive = no such curve, though single readings can be large or run the other way. Unless noted, % is scaled to controls: 0 for no effect and ±100 for the full control effect.

SMILES | ALDH1A1 block | ALOX12 inhib | Lamin A splicing | PNC inhibitor | HPGD inh
COc1ccc(NC(=O)Cn2c(=O)n(-c3ccc(Cl)cc3)c(=O)c3c(C)c(C(=O)N(C)C)sc32)cc1Cl | . | . | 4.1%[46 µM] | . | .
CCCCN(CC)Cc1ccc(CNC(=S)Nc2cccc(F)c2)o1 | 14.1µM* | . | ? | . | .
O=c1cc(N2CCCC2)c(-c2ccccc2)n[nH]1 | -7.0% | . | . | . | .
Cc1nc2ccccn2c1C(=O)NNS(=O)(=O)c1ccc(C(C)(C)C)cc1 | 1.12µM* | -2.3% | ? | ? | -1.2%
COC(=O)Cn1c(=NC(=O)C2COc3ccccc3O2)sc2cc(S(N)(=O)=O)ccc21 (configuration not stated) | -1.3% | -1.6% | -5.5% | -134.0* | -4.1%
Cn1cc(SCC(=O)NCC2CCCO2)c2ccccc21 (configuration not stated) | 1.7% | -2.4% | -5.1% | -6.1 | 28.2µM*
Cc1ccc(C=Nc2cccnc2N)cc1 | ? | -2.3% | -1.3% | -11.3 | -15.9%
CCCN1CCN(C(=O)Nc2ccc(C(=O)OCC)cc2)CC1 | -11.5% | -7.8% | 6.1% | -2.2 | -17.6%
O=C(NCCC1=CCCCC1)c1ccc([N+](=O)[O-])cc1 | -10.5% | -3.2% | -11.0% | ? | -16.6%
Cn1c(=O)c2c(nc(CN3CCOCC3)n2CCc2ccccc2)n(C)c1=O | 7.08µM* | -5.6% | 4.9% | 21.1 | -4.7%
CC(=O)N1CCc2cc(NS(=O)(=O)c3cccs3)ccc21 | -5.4% | -1.8% | 8.5% | -20.8 | 25.1µM*
CCn1c(Cc2ccccc2)nnc1SCC(=O)Nc1cc(C)on1 | 6.9% | -0.6% | 10.3% | -106.5* | -10.0%
COC(=O)c1ccc(-n2cncn2)c(F)c1 | 0.0% | 0.9% | -0.2% | ? | -8.9%
Cn1nc(-c2ccccc2)c(N2CCCCC2)cc1=O | 28.2µM* | . | . | . | .
Cc1ccc(NC(=O)CCn2cccn2)cc1Cl | . | . | 9.2%[46 µM] | . | .
COc1ccc(OC)c(NC(=O)CCc2c(C)nn(-c3ccc(N4CCCC4)nn3)c2C)c1 | . | . | -3.5%[46 µM] | . | .
O=C(NNC(=S)Nc1cccc(C(F)(F)F)c1)c1cccc(Cl)c1 | 22.4µM* | -9.1% | ? | -22.7 | -8.1%
CC1(C)CC(=O)C=C(NNC(=O)C2CCCCC2)C1 | 12.6µM* | 2.1% | -4.1% | ? | 14.7%
O=c1c2ccccc2nc2n1CC/C2=C/N1CCN(c2cccc(C(F)(F)F)c2)CC1 | 3.98µM* | -22.1% | -3.9% | 8.7 | .
CCOC(=O)N1CCc2c(sc(NCc3ccc(N(C)C)cc3)c2C(=O)Nc2ccc(OC)cc2)C1 | . | . | -15.2%[46 µM] | . | .
CCCCCCSc1nnc(-c2cnn(-c3ccccc3)c2-n2cccc2)n1C | 7.08µM* | -20.9% | ? | 8.2 | ?
O=C(Nc1cnn(Cc2ccc(Cl)cc2)c1)c1ccc([N+](=O)[O-])cc1 | 5.2% | -12.2% | 11.9% | ? | -13.2%
Cc1ccsc1C1Nc2ccccc2C(=O)N1O (configuration not stated) | -9.2% | 3.5% | -0.5% | 31.5 | 17.8µM*
Cc1ccc(Oc2ccc(NC(=O)c3ccco3)cc2)cc1 | ? | -11.0% | ? | 12.1 | ?
O=C(CN1C(=O)COc2ccccc21)NCCc1ccc(Cl)cc1 | . | . | -11.3%[46 µM] | . | .
CCOC(=O)c1c(NC(=O)COc2ccc(Br)cc2)sc2c1CCCC2 | . | . | -12.9%[46 µM] | . | .
Cc1c(C(=O)Nc2ccc(F)cc2F)oc2c1-c1nn(Cc3c(F)cccc3Cl)cc1CC2 | . | . | 23.6%[46 µM] | . | .
COc1ccccc1Cc1nc2ccccc2nc1SCC(=O)N1CCN(c2ccccc2)CC1 | . | . | -5.0%[46 µM] | . | .
